Compound activity from PubChem.
The list is not random: actives were taken first. Their share in the collection is about 4.1%.
hcDAF12 agonist: activators of H. contortus DAF-12 nuclear receptor. activation, % at 6.8 µM. HEK293 hcDAF-12 lit1-tk-luc reporter, luminescence; 0% DMSO, 100% Δ7-dafachronic acid. hit rate 1.4% among 370,000. AID 652067;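 active = activation above the mean of all tested compounds plus 3 SD, cut at about 5.5% in these data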
DAX1 inh-1: inhibits human nuclear receptor DAX1 | inhibition, % at 6.75 µM | hit rate 0.99% among 340,000 | HEK293 Gal4-DAX1 luciferase reporter, luminescence | P51843;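 active = inhibition above the mean over all tested compounds plus 3 SD, cut at about 4.2% in these data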;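 note: inhibition shows as a rise in luminescence from relieved DAX1 repression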
Target sequence (P51843 207-470 limits assumed): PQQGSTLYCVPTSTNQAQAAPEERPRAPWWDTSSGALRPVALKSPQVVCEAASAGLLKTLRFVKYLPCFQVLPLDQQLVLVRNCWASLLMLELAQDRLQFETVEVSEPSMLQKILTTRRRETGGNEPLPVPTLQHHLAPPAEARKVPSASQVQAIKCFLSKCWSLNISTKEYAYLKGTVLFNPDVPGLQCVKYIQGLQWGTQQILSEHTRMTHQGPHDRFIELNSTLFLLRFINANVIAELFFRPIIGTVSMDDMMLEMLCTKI
ssDAF-12 act: activates DAF-12 receptor from parasite S. stercoralis; HEK293 ssDAF-12/GRIP1 lit1-tk-luc reporter, luminescence; % of 3 µM dafachronic acid response; activation, % at 6.8 µM; hit rate 1% among 370,000;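 active = activation above the mean over all tested compounds plus 3 SD, cut at about 0.9% in these data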
hgDAF12 agonist: hgDAF-12 agonism, primary luciferase screen; HEK293 GAL4-hgDAF12 UAS-luciferase reporter, agonist luminescence; normalized to butyrate control; activation, % at 6.8 µM; hit rate 1.8% among 370,000;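 active = activation above a cutoff set at the mean of all screened compounds plus 3 SD, cut at about 10% in these data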
DAX1 inh-2: inhibitors of DAX1 repression of SF-1 activated StAR promoter; HEK293T StAR-luciferase reporter, SF-1/DAX-1 repression relief; inhibition, % at 6.8 µM; hit rate 1.1% among 370,000;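 active = inhibition above the mean over all tested compounds plus 3 SD, cut at about 3.6% in these data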;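 note: higher inhibition means more luminescence from relief of DAX-1 repression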
Numbers stand for hits; – = inactive; · = not tested or not shown.

SMILES | hcDAF12 agonist | DAX1 inh-1 | ssDAF-12 act | hgDAF12 agonist | DAX1 inh-2
O=C(C[C@@H]1C[C@@H]2c3cc(NC(=O)c4ccc5c(c4)OCO5)ccc3O[C@@H]2[C@@H](CO)O1)NCc1cccnc1 | – | · | – | – | –
CCn1cc(C(=O)NCCCN2CCC(C)CC2)c(=O)c2cc(S(=O)(=O)N3CCCC3)ccc21 | – | – | – | – | –
COc1ccc(NC(=O)C2C3C=CC(C3)C2C(=O)NCc2ccco2)c(OC)c1 (centres undefined) | – | 5.9 | – | – | –
CC(C)(C)C(=O)Nc1cc(S(=O)(=O)Nc2ccc(Cl)cc2)ccc1O | – | 4.3 | – | – | –
C=CCN1C/C(=C/c2ccccc2)N2C(=O)CC(c3ccccc3)N=C12 (centres undefined) | – | · | – | – | ·
O=C(CSc1cccc2cccnc12)OCC(=O)c1ccccc1 | – | 4.5 | – | – | –
COc1cccc(CNS(=O)(=O)c2ccccc2Br)c1 | – | · | – | – | –
Clc1cc(Cl)c2nc(N3CCOCC3)sc2c1 | – | 4.8 | – | – | –
Cc1nc(CNS(=O)(=O)c2ccc3c(c2)CCCC3)cs1 | 5.9 | – | – | – | –
COc1cc(NC(=O)c2ccccc2)c(C)cc1NC(=O)CSc1nnc(COc2ccccc2)n1Cc1ccco1 | – | · | – | – | –
Fc1cccc(/C=N/Nc2nccnc2Cl)c1 | – | – | – | 13 | –
Cc1ccc(-c2nnc(SCC(=O)Nc3ccc(F)cc3F)n2Cc2ccco2)cc1 | – | · | – | – | –
O=C(Nc1ccccn1)c1ccc(S(=O)(=O)N2CCCCCC2)cc1 | – | – | – | – | 4.3
O=C(CSc1nnc(-c2ccccn2)n1-c1ccccc1)c1ccc(F)cc1 | – | · | – | – | –
CCN1CCN(C(=O)C2=CC(c3ccc(OC)cc3)=NS(=O)(=O)N2C)CC1 | – | – | – | – | –
Cc1ccc(OCCC(=O)NNC(=O)c2cc(C)oc2C)cc1 | – | 4.4 | – | – | –
COc1ccc(S(=O)(=O)N2CCN(C(=O)c3ccc(=O)[nH]n3)CC2)cc1OC | – | 7.5 | – | – | –
Cc1nn(-c2ccccc2)c(Cl)c1/C=N/NC(=O)c1ccc(CNc2ccccc2)o1 | – | – | – | – | –
COC(=O)COc1ccc2c(=O)c(-c3ccccc3)coc2c1 | – | – | – | – | –
CCOC(=O)c1cc(C#N)c(SCc2ccc(C#N)cc2)nc1C | – | – | 1.1 | – | –
C#CCN1CC(N(C)CCOC(=O)c2ccc(C(C)(C)C)cc2)CS1(=O)=O (centres undefined) | – | · | – | – | –
Clc1ccc(-n2nnnc2CN2CCOCC2)cc1 | – | 6.0 | – | – | –
Cc1cccc(NC(=O)CCc2c(C)nn(-c3ccc(N4CCOCC4)nn3)c2C)c1 | – | – | – | – | –
COC(=O)C1CN(Cc2ccc(C)cc2)CCS(=O)(=O)N1Cc1cn(Cc2ccc(C)cc2)nn1 (centres undefined) | – | · | – | – | –
Cn1c(=O)oc2cc(S(=O)(=O)N3CCC(C(=O)N4CCN(c5ccccc5)CC4)CC3)ccc21 | – | – | – | – | –
SMILES | hcDAF12 agonist | DAX1 inh-1 | ssDAF-12 act | hgDAF12 agonist | DAX1 inh-2
CC(NC(=O)c1ccc(Br)o1)C1CCCO1 (centres undefined) | – | – | – | – | –
OC1CCN(c2c3c(nc4cc(-c5cccc(F)c5)nn24)CCCC3)CC1 | – | – | – | – | –
COc1ccc(C(=O)n2cnc3ccccc32)cc1[N+](=O)[O-] | – | – | 1.4 | – | –
Cc1cc(=O)nc2c3ccccc3n(CC(=O)NC(C)c3ccc4c(c3)OCCO4)n12 (centres undefined) | 6.0 | – | – | – | –
CCOC(=O)CN1CC23C=CC(O2)C(C(=O)Nc2cc(OC)ccc2OC)C3C1=O (centres undefined) | – | 4.9 | – | – | –
CC(C)N1CCCCC(NC(=O)Cc2ccccc2)C1=O (centres undefined) | – | · | – | – | –
O=C(CN1CCN(Cc2ccc(F)cc2)CC1)Nc1nc2ccccc2s1 | – | – | – | – | –
OCCC1CN(Cc2cc(F)ccc2-n2cccn2)CCN1C1CCCC1 (centres undefined) | – | – | 1.7 | – | –
N#Cc1ccccc1NCCCN1CCC(C(O)(c2ccccc2)c2ccccc2)CC1 | – | · | – | – | –
COc1ccc(OCc2cc(C(=O)N(C)Cc3cc(C4CC4)n[nH]3)no2)c(Cl)c1 | – | – | – | – | 4.2
CCCc1cc2c(=O)c(-c3ccc4c(c3)OCCO4)coc2cc1OC(=O)c1ccco1 | – | – | – | – | –
CCCCC[C@@H](C)N1C[C@@H](COCc2ccccc2)Oc2cc(N3CCC[C@H]3CO)ccc2S1(=O)=O | – | · | 0.9 | – | –
N#Cc1ccccc1COC(=O)c1cc(=O)c2ccccc2o1 | 6.4 | – | – | – | –
Cc1cccc(Cc2nnc(CCC(=O)N(CC3CC3)CC3CCCO3)o2)c1 (centres undefined) | – | – | – | 12 | –
CSc1ccccc1OCc1cc(C(=O)N2CCCC2c2nonc2C)no1 (centres undefined) | 5.9 | – | – | 13 | –
CNC(=O)c1csc(-c2cccs2)n1 | – | – | – | – | –
c1csc(-c2nc(CN3CCSCC3)cs2)c1 | – | – | – | 12 | –
CCOc1ccc(NC(=O)N(C2CCCCC2)C(C)c2ccncc2)cc1 (centres undefined) | – | – | 1.6 | – | –
CCN(CC)C1CCN(Cc2cn[nH]c2-c2ccc(OC)c(F)c2)C1 (centres undefined) | – | · | – | – | –
O=C(NC(=S)Nc1cccnc1)c1cccs1 | – | – | – | – | –
O=C(Nc1ccc(F)cc1)c1ccc2ncsc2c1 | – | – | – | 12 | –
COc1ccc(C2CC(c3ccc(Cl)cc3)=NN2c2ccc(S(N)(=O)=O)cc2)cc1 (centres undefined) | – | – | – | – | –
CCCCc1ccc2nc(NC(=O)c3ccc(Br)o3)sc2c1 | – | · | – | 11 | ·
O=c1c(N2CCOCC2)c(N2CCOCC2)c1=O | – | 7.2 | – | – | –
Cc1cccc(C)c1NC(=O)C1(C)CSCC(=O)N1CCCn1ccnc1 (centres undefined) | – | · | 2.1 | – | –
SMILES | hcDAF12 agonist | DAX1 inh-1 | ssDAF-12 act | hgDAF12 agonist | DAX1 inh-2
O=S(=O)(Nc1cccc(-c2ccc(N3CCCCCC3)nn2)c1)c1ccccc1Cl | – | – | – | – | –
Cc1cc(C)nc(NC(=O)c2ccc(C)c([N+](=O)[O-])c2)n1 | – | – | – | – | –
COc1ccc2oc(C(=O)N3CCCc4ccccc43)c(C)c2c1 | – | – | – | – | 4.3
CN(C)C(CNC(=O)c1ccc2ccccc2n1)c1ccccc1 (centres undefined) | – | – | – | – | –
Nn1c(SCC(=O)N2CCOCC2)nnc1-c1n[nH]c2c1CCC2 | – | · | – | – | –
C=CCN1C(=O)[C@@H](CC(=O)N2CCN(C(=O)OCC)CC2)[C@]2(C(=O)OC)CCCCC=C12 | – | · | – | – | –
